Data taken from PubChem BioAssay AID977607 (Broad Institute, 2014).
Hit rate of the full screen: of about 1,500 compounds, about 460 (31%) were called active. Another 1% or so got no clear call; they are omitted.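 The calls were made as follows: active = curve reaches 40% activation over neutral controls at an AC40 no higher than the top valid tested concentration; inconclusive = no clear call, values can overlap the other calls; inactive = signal moving opposite to the expected increase, and the rest.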 Not all results are given here. Potency and affinity values are given separately.

Test: GLuc-reported insulin release enhancers, glucose-stimulated beta cells – cell-based, INS-1E, Gaussia luciferase, luminescence, cherry-pick, set 2, dose response (AID 977607);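 also: 0% = median of the plate neutral control wells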
Conditions: INS-1E GLuc insulin secretion reporter, 2-3 h, stronger effect = higher value; at 35 µM, 100% = signal doubled over neutral wells unless noted

Max activation, inactive:
CCOC(=O)CN1C(=O)[C@]2(OCCC=C[C@H]2C)c2ccccc21 33.6%
C1CCN(CCCNC2C3CC4CC(C3)CC2C4)C1 (centres undefined) -11.8% [at 0.0016 µM, 100% = signal doubled over neutral wells]
CCc1nc2c(nnn2Cc2ccc(F)cc2)c(=O)[nH]1 -16% [at 0.42 µM, 100% = signal doubled over neutral wells]
COc1ccc(-c2cc(-c3ccco3)[nH]c(=O)c2C#N)cc1OC -12.7% [at 3.8 µM, 100% = signal doubled over neutral wells]
COc1ccc(CC(=O)N2CCc3cc(OC)c(OC)cc3C2)cc1 20%
O=C(Nc1ccc(NC(=O)c2cccs2)cc1)c1ccc(Br)o1 -18.3% [at 0.135 µM, 100% = signal doubled over neutral wells]
O=C(Nc1nnc(CCS(=O)(=O)c2ccc3ccccc3c2)s1)c1cccs1 -24% [at 0.015 µM, 100% = signal doubled over neutral wells]
CC1(C)N=C(c2ccccc2)C(c2ccccc2)=N1 33.2%
CCOc1ncccc1C(=O)OCC(=O)NCCc1ccc(S(N)(=O)=O)cc1 -12.8% [at 0.046 µM, 100% = signal doubled over neutral wells]
CCOC(=O)c1cc(-c2ccncc2)nc2c1c(C)nn2-c1ccccn1 -16.4% [at 0.005 µM, 100% = signal doubled over neutral wells]
CCOC(=O)Cn1nc(-c2ccccc2)c(-c2ccccc2)nc1=O -19.8% [at 0.005 µM, 100% = signal doubled over neutral wells]
Cc1ccc(-n2cc(CNCCCn3ccnc3C)c(-c3ccc(F)cc3)n2)cc1 -12.6% [at 1.2 µM, 100% = signal doubled over neutral wells]
COc1ccc(S(=O)(=O)N(C)c2ccc(C(=O)N3CCCC3)cc2)cc1OC -12.8% [at 3.8 µM, 100% = signal doubled over neutral wells]
O=C(O)c1ccc(S(=O)(=O)N2CCC3(CC2)CC(=O)c2ccccc2O3)cc1 -16.3% [at 1.2 µM, 100% = signal doubled over neutral wells]
CCCN1C[C@@H](C)[C@@H](OC)CN(C)C(=O)c2ccc(NC(=O)c3cccc(F)c3)cc2OC[C@H]1C -15.7% [at 0.005 µM, 100% = signal doubled over neutral wells]
O=C(Nc1cccc(Cl)c1)c1cnn2cccnc12 29.7%
CCc1nc2ccc(C(=O)NCCCN3CCCC3=O)cn2c1N(CCC(C)C)CCN(C)C -19.8% [at 0.42 µM, 100% = signal doubled over neutral wells]
CC(=O)c1cccc(-c2csc3ncnc(Sc4nnnn4C)c23)c1 -11.8% [at 0.005 µM, 100% = signal doubled over neutral wells]
CCN(CC)C(=O)C1(P(=O)(c2ccccc2)c2ccccc2)CCC1 -17.4% [at 0.42 µM, 100% = signal doubled over neutral wells]
O=C(c1ccco1)N(Cc1ccc(Cl)cc1)C1CCS(=O)(=O)C1 (centres undefined) 17.8%
CCn1nnnc1NCc1ccc(OCc2c(F)cccc2Cl)c(OC)c1 -22.7% [at 1.2 µM, 100% = signal doubled over neutral wells]
O=c1c(Cc2ccc(Cl)cc2Cl)c(O)ccn1CC(F)(F)F 17.3%
COc1ccc(CNC(=O)C2Cc3c(-c4ccccc4)ccnc3O2)cc1OC (centres undefined) -21.6% [at 11 µM, 100% = signal doubled over neutral wells]
C/C(Cl)=C\Cn1c(N2CCCC2)nc2c1c(=O)n(C)c(=O)n2C -30.4% [at 1.2 µM, 100% = signal doubled over neutral wells]
CCNc1nc(NCC)nc(N(C#N)C(C)C)n1 28.6% [at 11 µM, 100% = signal doubled over neutral wells]
Cc1nc2ccccc2c2nc(NC(=O)C(F)(F)F)nn12 -15.5% [at 11 µM, 100% = signal doubled over neutral wells]
CC(C)Oc1ccc(Br)cc1C(=O)N/N=C/c1c[nH]c2ccccc12 -45.1%
CN(C)c1ccc(/C=N/NC(=O)c2ccccc2Cl)cc1 -9.59% [at 0.046 µM, 100% = signal doubled over neutral wells]
NC(=O)c1ncn([C@@H]2O[C@H](C(=O)N[C@H](Cc3ccccc3)C(=O)O)[C@@H](O)[C@H]2O)n1 -32.5%
COc1ccc(N2CCN(C(c3cccs3)C(C)NC(=O)C(=O)N3CCOCC3)CC2)cc1 (centres undefined) -16.6% [at 3.8 µM, 100% = signal doubled over neutral wells]
Cc1ccc(NC(=O)CC2S/C(=N/N=C/c3c[nH]c4ccccc34)NC2=O)cc1 (centres undefined) 19.8% [at 3.8 µM, 100% = signal doubled over neutral wells]
Cc1ccc(CC2S/C(=N/c3ccccn3)NC2=O)cc1 (centres undefined) -16.1% [at 0.42 µM, 100% = signal doubled over neutral wells]
CCOC(=O)N1CCN(S(=O)(=O)N2CCCC(C(=O)NCc3cc(OC)ccc3OC)C2)CC1 (centres undefined) -20.8% [at 1.2 µM, 100% = signal doubled over neutral wells]
CCOC(=O)c1c(NC(=O)c2ccoc2C)sc(C(=O)N(C)C)c1C 12.6%
CC(=O)Nc1sc(C)c(C)c1C(=O)OCC(=O)Nc1cc(S(C)(=O)=O)ccc1Cl -22.2%
O=c1[nH]c(CN2CCN(c3ccc(O)cc3)CC2)nc2scc(-c3ccc(Cl)cc3)c12 -25.6%
CCOc1ccc(C(C)=O)cc1COC(=O)CN1C(=O)NC2(CCCC2)C1=O -28.5% [at 0.005 µM, 100% = signal doubled over neutral wells]
COc1ccc2ccc(=O)oc2c1CC=C(C)C -13.3% [at 0.015 µM, 100% = signal doubled over neutral wells]
COc1ccc(CNC(=O)COC(=O)c2cc(C)nc3ccccc23)cc1 16.2%
CCOC(=O)Cn1c(=O)n(Cc2ccc(OC)cc2)c(=O)c2cccnc21 -22.7% [at 0.005 µM, 100% = signal doubled over neutral wells]
CCOC(=O)c1oc2ccccc2c1NC(=O)c1ccco1 -17.8% [at 0.135 µM, 100% = signal doubled over neutral wells]
CCOC(=O)c1c(C)[nH]c(C(C)=NNC(=O)c2cccs2)c1C -42% [at 11 µM, 100% = signal doubled over neutral wells]
CNC(=O)C(=O)NCC1OCCCN1S(=O)(=O)c1ccc(F)cc1C (centres undefined) -17.8% [at 0.005 µM, 100% = signal doubled over neutral wells]
CC(C)NC(=O)C1(C)CCN1Cc1cccc(C#N)c1 (centres undefined) -13.6% [at 0.0016 µM, 100% = signal doubled over neutral wells]
Cc1cccc(C(=O)NC(=S)NNC(=O)COc2c(C)cccc2C)c1 -26.2% [at 11 µM, 100% = signal doubled over neutral wells]
COc1ccc(-c2cccc(C(=O)Nc3ccc(C)cc3)c2)cc1 26.8%
Cc1ccc(-n2nnnc2SCc2ccc(C(=O)O)cc2)cc1C -23.5% [at 3.8 µM, 100% = signal doubled over neutral wells]
N#CC1=C(N)Oc2nc(-c3ccccc3)[nH]c2C1c1cccnc1 (centres undefined) -20.8% [at 0.005 µM, 100% = signal doubled over neutral wells]
N#Cc1sc2nc(C3CC3)cc(-c3ccccc3)c2c1N -14.8% [at 0.015 µM, 100% = signal doubled over neutral wells]
O=C1CSC(c2cccc(O)c2)N1Cc1ccccc1 (centres undefined) -24.7% [at 0.005 µM, 100% = signal doubled over neutral wells]
C/C=C/c1ccc(OCCN2C(=O)NC(C)(C)C2=O)c(OC)c1 -11.4% [at 0.005 µM, 100% = signal doubled over neutral wells]
CCn1ccc(C(=O)Nc2ccccc2SC)n1 -10.4% [at 0.046 µM, 100% = signal doubled over neutral wells]
O=S(=O)(NCc1ccccc1)c1ccc(S(=O)(=O)N2CCCCC2)cc1 -11.7% [at 3.8 µM, 100% = signal doubled over neutral wells]
NS(=O)(=O)c1ccc(CNC(=O)c2cc(S(=O)(=O)N3CCOCC3)ccc2N2CCCC2)cc1 -17.8% [at 0.0016 µM, 100% = signal doubled over neutral wells]
